In the supplement of paper PMC8866396:
± gives the standard deviation of the averaged measurements.

Legend:
IL-6-GFP PC-9GR = assay: cell viability (CCK-8 OD) relative to DMSO control (fraction of control); higher = more viable cells; conditions: compound concentration: 10 uM; treatment time: 48 h
In short: (§1)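 A purchased 510-compound library was screened at a final 10 μM for 48 h against PC-9 and PC-9GR lung cancer cells overexpressing IL-6-GFP via a lentiviral construct, seeded at 3000 cells/well in 96-well plates. GFP imaging was done on a parallel plate set. For viability, CCK-8 absorbance was recorded and each well's optical density was divided by that of the vehicle control well. There were two independent replicates.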

IL-6-GFP PC-9 = assay: as above; conditions: compound concentration: 10 uM; treatment time: 48 h
In short: as §1

| Structure (SMILES) | cell viability (IL-6-GFP PC-9GR) | cell viability (IL-6-GFP PC-9) |
| --- | --- | --- |
| COc1cc2c(Nc3ccc(Br)cc3F)ncnc2cc1OCC1CCN(C)CC1 [Vandetanib (ZD6474)] | 0.578 ± 0.024 | 0.551 ± 0.059 |
| CCCCOC(=O)c1ccccc1Nc1cccc(C(F)(F)F)c1 [Ufenamate] | 0.8299 ± 0.0043 | 0.992 ± 0.24 |
| CCC(C)C(=O)OC1CC(O)C=C2C=CC(C)C(CCC(O)CC(O)CC(=O)[O-])C21.[Na+] (stereo not given) [Pravastatin sodium] | 0.932 ± 0.038 | 1.17 ± 0.016 |
| CC(=O)[N-]S(=O)(=O)c1ccc(N)cc1.[Na+] [Sulfacetamide Sodium] | 0.982 ± 0.12 | 1.1 ± 0.014 |
| Cc1ccc(C(C)C)cc2c(C)ccc1-2 [Guaiazulene] | 0.98 ± 0.15 | 0.275 ± 0.37 |
| CC[N+](CC)(CC)CCOc1cccc(OCC[N+](CC)(CC)CC)c1OCC[N+](CC)(CC)CC.[I-].[I-].[I-] [Gallamine Triethiodide] | 1.34 ± 0.31 | 1.202 ± 0.0034 |
| O=c1cc[nH]c(=O)[nH]1 [Uracil] | 0.909 ± 0.021 | 0.701 ± 0.11 |
| Cc1ccc(C2OC(CO)C(O)C(O)C2O)cc1Cc1ccc(-c2ccc(F)cc2)s1 (stereo not given) [Canagliflozin] | 1.14 ± 0.12 | 1.16 ± 0.15 |
| CN(C)N=Nc1[nH]cnc1C(N)=O [Dacarbazine] | 0.95 ± 0.14 | 0.8338 ± 0.005 |
| COc1ccc2c(c1)c(CC(=O)OCC(=O)O)c(C)n2C(=O)c1ccc(Cl)cc1 [Acemetacin] | 1.07 ± 0.14 | 0.954 ± 0.2 |
| CCCCCCCCCCCC1=C(O)C(=O)C=C(O)C1=O [Embelin] | 0.858 ± 0.075 | 1.12 ± 0.44 |
| CCCC1CC(C(=O)NC(C(C)O)C2OC(SC)C(O)C(O)C2O)N(C)C1.Cl (stereo not given) [Lincomycin HCl] | 1.13 ± 0.27 | 0.958 ± 0.048 |
| CC(Oc1cc(-c2cnn(C3CCNCC3)c2)cnc1N)c1c(Cl)ccc(F)c1Cl [(S)-crizotinib] | 0.458 ± 0.15 | 0.756 ± 0.12 |
| CCC1=CC2CN(C1)Cc1c([nH]c3ccccc13)C(C(=O)OC)(c1cc3c(cc1OC)N(C)C1C(O)(C(=O)OC)C(OC(C)=O)C4(CC)C=CCN5CCC31C54)C2.O=C(O)C(O)C(O)C(=O)O.O=C(O)C(O)C(O)C(=O)O (stereo not given) [Vinorelbine Tartrate] | 0.559 ± 0.13 | 0.566 ± 0.081 |
| O=C([O-])CC(O)(CC(=O)[O-])C(=O)[O-].O=C([O-])CC(O)(CC(=O)[O-])C(=O)[O-].[BiH6+3].[K+].[K+].[K+] [Gastrodenol] | 0.722 ± 0.25 | 0.986 ± 0.29 |
| CNCc1ccc(-c2[nH]c3cc(F)cc4c3c2CCNC4=O)cc1.O=P(O)(O)O | 0.93 ± 0.16 | 1.05 ± 0.15 |
| CC(C)=CCCC(C)(OC1OC(CO)C(O)C(O)C1O)C1CCC2(C)C1C(O)CC1C3(C)CCC(O)C(C)(C)C3C(OC3OC(CO)C(O)C(O)C3O)CC12C (stereo not given) [Ginsenoside Rg1] | 1.16 ± 0.26 | 1.15 ± 0.17 |
| CC(=O)Nc1ccc(CC(=O)O)cc1 [Actarit] | 1.61 ± 0.35 | 1.15 ± 0.07 |
| S=P(N1CC1)(N1CC1)N1CC1 [Thiotepa] | 1.02 ± 0.074 | 0.977 ± 0.074 |
| CC(N)c1ccc(C(=O)Nc2ccnc3[nH]ccc23)cc1.Cl.Cl (stereo not given) | 0.973 ± 0.42 | 0.74 ± 0.23 |
| CCC(c1ccc(O)cc1)C(CC)c1ccc(O)cc1 (stereo not given) [Hexestrol] | 1.28 ± 0.31 | 1.16 ± 0.15 |
| CN1CCC(=C2c3ccccc3C=Cc3ccccc32)CC1.Cl [Cyproheptadine hydrochloride] | 0.784 ± 0.082 | 1.07 ± 0.17 |

| Structure (SMILES) | cell viability (IL-6-GFP PC-9GR) | cell viability (IL-6-GFP PC-9) |
| --- | --- | --- |
| NC(CC(=O)N1CCn2c(nnc2C(F)(F)F)C1)Cc1cc(F)c(F)cc1F (stereo not given) [Sitagliptin] | 1.62 ± 0.63 | 1.14 ± 0.12 |
| S=c1nc[nH]c2nc[nH]c12 [Mercaptopurine (6-MP)] | 1.13 ± 0.24 | 1.33 ± 0.29 |
| Cc1cccn2c(=O)c(-c3nnn[n-]3)cnc12.[K+] [Pemirolast potassium] | 1.24 ± 0.25 | 1.23 ± 0.31 |
| O=C(OCCOCCO)c1ccccc1Nc1cccc(C(F)(F)F)c1 [Etofenamate] | 1.01 ± 0.29 | 1.24 ± 0.13 |
| CN1CCN(c2ccc(C(=O)Nc3n[nH]c4ccc(Cc5cc(F)cc(F)c5)cc34)c(NC3CCOCC3)c2)CC1 [Entrectinib (RXDX-101)] | 0.164 ± 0.14 | 0.515 ± 0.14 |
| CC(C(=O)O)c1ccc(C(=O)c2cccs2)cc1 (stereo not given) [Suprofen] | 1.53 ± 0.58 | 1.13 ± 0.022 |
| CC(C(=O)O)c1ccc2c(c1)[nH]c1ccc(Cl)cc12 (stereo not given) [Carprofen] | 1.16 ± 0.41 | 0.265 ± 0.35 |
| CC(=O)Nc1cccc(-n2c(=O)n(C3CC3)c(=O)c3c(Nc4ccc(I)cc4F)n(C)c(=O)c(C)c32)c1 | 1.04 ± 0.14 | 0.791 ± 0.31 |
| CC(C)(O)CNc1nc(Nc2ccnc(C(F)(F)F)c2)nc(-c2cccc(C(F)(F)F)n2)n1 [Enasidenib (AG-221)] | 1.25 ± 0.65 | 1.03 ± 0.018 |
| CS(=O)(=O)O.N#CC1(c2ccc(NC(=O)c3cccnc3NCc3ccncc3)cc2)CCCC1 | 1.32 ± 0.072 | 0.887 ± 0.084 |
| COc1cc(Nc2c(C#N)cnc3cc(OCCCN4CCN(C)CC4)c(OC)cc23)c(Cl)cc1Cl [Bosutinib (SKI-606)] | 0.448 ± 0.011 | 0.429 ± 0.064 |
| CC#CC(=O)N1CCCC1c1nc(-c2ccc(C(=O)Nc3ccccn3)cc2)c2c(N)nccn12 (stereo not given) [Acalabrutinib (ACP-196)] | 1.04 ± 0.36 | 0.78 ± 0.084 |
| CC(=O)OCC1OC(n2ccc(=O)[nH]c2=O)C(OC(C)=O)C1OC(C)=O (stereo not given) [uridine triacetate] | 1.59 ± 0.3 | 1.175 ± 0.0034 |
| NC1CN(c2c(F)cc3c(=O)c(C(=O)O)cn(C4CC4F)c3c2Cl)CC12CC2.NC1CN(c2c(F)cc3c(=O)c(C(=O)O)cn(C4CC4F)c3c2Cl)CC12CC2.O.O.O (stereo not given) [Sitafloxacin Hydrate] | 1.11 ± 0.072 | 1.01 ± 0.042 |
| CN(C)c1nc(N(C)C)nc(N(C)C)n1 [Altretamine] | 1.25 ± 0.047 | 1.06 ± 0.036 |
| CCOc1ccc(Cc2cc(C34OCC(CO)(O3)C(O)C(O)C4O)ccc2Cl)cc1 (stereo not given) [Ertugliflozin] | 1.43 ± 0.46 | 0.987 ± 0.16 |
| CC1CC2C3CC(F)C4=CC(=O)C=CC4(C)C3(F)C(O)CC2(C)C1(O)C(=O)CO (stereo not given) [Diflorasone] | 0.825 ± 0.11 | 0.833 ± 0.23 |
| CN(C)CCN1C(=O)c2cccc3cc(N)cc(c23)C1=O [Amonafide] | 0.534 ± 0.025 | 0.425 ± 0.076 |
| Cc1nc2ccc(CN(C)c3ccc(C(=O)NC(CCC(=O)O)C(=O)O)s3)cc2c(=O)[nH]1 (stereo not given) [Raltitrexed] | 0.5349 ± 0.0032 | 0.506 ± 0.17 |
| CN1CCC(NC(=O)Nc2ccc(C#N)cc2)CC1c1nc2ccccc2[nH]1 (stereo not given) | 0.848 ± 0.016 | 1.21 ± 0.033 |
| CC(=O)C1CCC2C3CC(C)C4=CC(=O)CCC4(C)C3C(O)CC12C (stereo not given) [Medrysone] | 0.958 ± 0.024 | 1.15 ± 0.051 |
| Cl.Nc1ccn(C2OC(CO)C(O)C2(F)F)c(=O)n1 (stereo not given) [Gemcitabine HCl] | 0.596 ± 0.012 | 0.566 ± 0.046 |

| Structure (SMILES) | cell viability (IL-6-GFP PC-9GR) | cell viability (IL-6-GFP PC-9) |
| --- | --- | --- |
| COc1nc2ccc(Br)cc2cc1C(c1ccccc1)C(O)(CCN(C)C)c1cccc2ccccc12 (stereo not given) [Bedaquiline] | 0.849 ± 0.0096 | 0.85 ± 0.17 |
| CC(C)=CCOc1ccc(/C=C/C(=O)c2ccc(OCC=C(C)C)cc2OCC(=O)O)cc1 [Sofalcone] | 0.969 ± 0.2 | 1.01 ± 0.23 |
| CC(C(=O)O)c1cccc(C(=O)c2ccccc2)c1 (stereo not given) [Ketoprofen] | 1.64 ± 0.37 | 1.02 ± 0.11 |
| CC1CCN(C(=O)CC#N)CC1N(C)c1ncnc2[nH]ccc12.O=C(O)CC(O)(CC(=O)O)C(=O)O (stereo not given) | 1.2 ± 0.23 | 1.26 ± 0.04 |
| Cc1coc2c1C(=O)C(=O)c1c-2ccc2c(C)cccc12 [Tanshinone I] | 1.32 ± 0.097 | 1.51 ± 0.29 |
| CCc1cc2c(cc1N1CCC(N3CCOCC3)CC1)C(C)(C)c1[nH]c3cc(C#N)ccc3c1C2=O | 0.732 ± 0.081 | 0.584 ± 0.18 |
| N#Cc1ccc(C2CCCc3cncn32)cc1 (stereo not given) [Fadrozole] | 0.6645 ± 0.0044 | 1.18 ± 0.074 |
| NC(=O)c1cccc2cn(-c3ccc(C4CCCNC4)cc3)nc12 (stereo not given) [Niraparib (MK-4827)] | 0.841 ± 0.011 | 0.918 ± 0.045 |
| C#Cc1cccc(Nc2ncnc3cc4c(cc23)OCCOCCOCCO4)c1 [Icotinib] | 1.18 ± 0.048 | 0.58 ± 0.11 |
| O=c1ccc2ccc(O)c(O)c2o1 [Daphnetin] | 1.303 ± 0.0056 | 1.17 ± 0.18 |
| CC1=C(/C=C/C(C)=C/C=C/C(C)=C/C(=O)O)C(C)(C)CCC1 [Tretinoin] | 1.45 ± 0.45 | 1.03 ± 0.15 |
| C=CC(=O)N1CCCC(n2nc(-c3ccc(Oc4ccccc4)cc3)c3c(N)ncnc32)C1 (stereo not given) | 0.572 ± 0.048 | 0.509 ± 0.18 |
| CC(C(=O)O)c1ccc(CC2CCCC2=O)cc1 (stereo not given) [Loxoprofen] | 1.04 ± 0.028 | 1.29 ± 0.05 |
| C=CC(=O)Nc1cc(Nc2nccc(-c3cn(C)c4ccccc34)n2)c(OC)cc1N(C)CCN(C)C.CS(=O)(=O)O [Osimertinib mesylate] | 0.206 ± 0.046 | 0.298 ± 0.12 |
| COc1c2occc2c(OC)c2c(=O)cc(C)oc12 [Khellin] | 0.831 ± 0.16 | 0.888 ± 0.17 |
| O=c1oc2cc(O)ccc2s1 [Tioxolone] | 1.06 ± 0.041 | 1.121 ± 0.0078 |
| COc1ccc(C2OCC3C(c4cc(OC)c(OC)c(OC)c4)OCC23)cc1OC (stereo not given) [Magnolin] | 0.791 ± 0.087 | 1.08 ± 0.081 |
| O=C(c1ccc(OCCN2CCCCC2)cc1)c1c(-c2ccc(O)cc2)sc2cc(O)ccc12 [Raloxifene] | 0.849 ± 0.1 | 1.08 ± 0.11 |
| CNC(=O)c1cc(Oc2ccc(NC(=O)Nc3ccc(Cl)c(C(F)(F)F)c3)cc2)ccn1.Cc1ccc(S(=O)(=O)O)cc1 [Sorafenib Tosylate] | 0.85 ± 0.18 | 0.524 ± 0.017 |
| CCN(CC)CCNC(=O)c1c(C)[nH]c(/C=C2\C(=O)Nc3ccc(F)cc32)c1C [Sunitinib] | 0.573 ± 0.2 | 0.911 ± 0.27 |
| COc1nc2ccc(Br)cc2cc1C(c1ccccc1)C(O)(CCN(C)C)c1cccc2ccccc12.O=C(O)/C=C/C(=O)O (stereo not given) [Bedaquiline fumarate] | 1.18 ± 0.17 | 1.15 ± 0.067 |
